IDE exosite inh: exo-site inhibitors of human IDE, primary screen, biochemical, fluorescence anisotropy, probe displacement; Insulin-degrading enzyme (Homo sapiens), P14735; z-score at 20 µM; purified IDE, FL-6b probe fluorescence polarization; stronger effect = lower value; 17,000 compounds, 6.3% hits;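 active = z-score of -3 or lower, meaning strong loss of probe binding signal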;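 also: His-tagged human IDE residues 42-1019 made in E. coli with 30 nM FL-6b probe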
Target sequence (P14735 42-1019 limits assumed): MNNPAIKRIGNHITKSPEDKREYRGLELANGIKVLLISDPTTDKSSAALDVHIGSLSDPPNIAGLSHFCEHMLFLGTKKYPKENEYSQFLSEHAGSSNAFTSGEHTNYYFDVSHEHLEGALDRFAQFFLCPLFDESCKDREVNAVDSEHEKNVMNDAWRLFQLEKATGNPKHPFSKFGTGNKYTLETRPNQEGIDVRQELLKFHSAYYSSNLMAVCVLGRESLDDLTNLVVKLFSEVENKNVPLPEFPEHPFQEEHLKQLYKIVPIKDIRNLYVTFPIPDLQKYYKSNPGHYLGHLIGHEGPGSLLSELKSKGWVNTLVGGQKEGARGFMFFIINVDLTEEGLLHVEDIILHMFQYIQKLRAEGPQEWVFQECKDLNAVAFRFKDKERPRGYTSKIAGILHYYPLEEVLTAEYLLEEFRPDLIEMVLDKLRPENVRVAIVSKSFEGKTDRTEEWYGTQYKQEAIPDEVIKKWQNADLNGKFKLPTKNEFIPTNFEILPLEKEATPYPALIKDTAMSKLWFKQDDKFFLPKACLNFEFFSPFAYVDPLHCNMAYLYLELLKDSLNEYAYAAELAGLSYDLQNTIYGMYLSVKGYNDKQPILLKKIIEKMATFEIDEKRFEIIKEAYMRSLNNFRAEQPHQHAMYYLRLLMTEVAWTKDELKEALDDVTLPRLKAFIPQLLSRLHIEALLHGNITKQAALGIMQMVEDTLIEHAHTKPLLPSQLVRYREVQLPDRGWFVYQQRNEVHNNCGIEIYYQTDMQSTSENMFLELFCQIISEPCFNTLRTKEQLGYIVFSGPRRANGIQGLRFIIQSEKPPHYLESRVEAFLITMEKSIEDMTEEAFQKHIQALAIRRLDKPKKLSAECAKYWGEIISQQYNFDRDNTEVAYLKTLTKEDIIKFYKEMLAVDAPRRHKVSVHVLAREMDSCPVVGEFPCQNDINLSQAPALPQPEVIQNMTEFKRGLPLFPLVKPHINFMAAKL
An asterisk follows results filed as active; ! = a repeat was not active. The sample as a whole holds a higher share of hits than the screen did.

SMILES	IDE exosite inh
COc1ccc(-c2ccc(C3[C@H]4CNC[C@@H]3N4Cc3cncnc3)cc2)cc1 (some centres not stated)	1.08
COc1cccc(C#Cc2ccc([C@@H]3[C@@H](C#N)N(C(=O)c4ccccn4)[C@@H]3CO)cc2)c1	-1.26
OC[C@@H]1[C@@H](c2ccc(/C=C/c3ccccc3)cc2)[C@@H]2CN(Cc3ccncc3)CCCCN12	-4.98*
CN(C)CC(=O)N1C[C@@H]2N[C@H](C1)C2c1ccc(-c2ccncc2)cc1 (some centres not stated)	-1.16
CC(C)[C@H]1COCc2cn(nn2)CCC[C@@H](C)C(=O)N1	0.82
COc1cccc(C#Cc2ccc([C@@H]3[C@H]4CN(C(=O)C5CC5)CC(=O)N4[C@H]3CO)cc2)c1	-0.0636
CCC(=O)N1CC(=O)N2[C@@H](CO)[C@@H](c3ccc(C#Cc4cccnc4)cc3)[C@@H]2C1	1.96
COc1cccc(NC(=O)N2C[C@@H](O)COC[C@@H]3O[C@H](CC(=O)N(C)C)CC[C@H]32)c1	-0.464
CCCC(=O)N1CC2(CN(C(=O)C3CC3)C2)c2c(n(C)c3cc(OC)ccc23)[C@H]1CO	-0.167
Cc1cccc(-c2ccc(C3[C@@H]4CN(C(=O)c5ccncc5)C[C@H]3N4)cc2)c1 (some centres not stated)	-2.86
CC(=O)N1CCCCN2[C@@H](CO)[C@@H](c3ccc(-c4ccc(C)cc4)cc3)[C@@H]2C1	1.07
CN(C)CC(=O)N1[C@H](C#N)[C@H](c2ccc(-c3ccccc3F)cc2)[C@@H]1CO	-1.58
COCC#Cc1ccc([C@@H]2[C@@H](CO)N3CCCCN(C(=O)COC)C[C@H]23)cc1	1.02
COc1ccccc1-c1ccc(C2[C@@H]3CN(C(=O)c4cccnc4)C[C@H]2N3)cc1 (some centres not stated)	-13.8*!
COc1ccccc1NC(=O)N1CC(=O)N2[C@H](C1)[C@H](c1ccc(-c3cccc(C)c3)cc1)[C@@H]2CO	-1.82
Cc1cccc(S(=O)(=O)N2CCCCN3[C@H](CO)[C@H](c4ccc(C#CC(C)C)cc4)[C@@H]3C2)c1	3.54
COc1ccc(S(=O)(=O)Nc2ccc3c(c2)C(=O)N([C@H](C)CO)C[C@@H](C)[C@@H](CN(C)Cc2ccc(C(F)(F)F)cc2)OCCCC[C@H](C)O3)cc1	1.37
N#C[C@H]1[C@H](c2ccc(-c3cccc(F)c3)cc2)[C@H](CO)N1C(=O)c1cccnc1	-5.95*
O=C(c1ccc(F)cc1)N1C[C@@H]2N[C@H](C1)C2c1ccc(-c2cccnc2)cc1 (some centres not stated)	-0.186
CC(C)NC(=O)N1CCCCN2[C@H](C1)[C@@H](c1ccc(C#C[C@@H](C)O)cc1)[C@@H]2CO	0.853
C[C@@H]1CN([C@H](C)CO)C(=O)c2cc(N(C)C)ccc2O[C@@H]1CN(C)Cc1ccc(Oc2ccccc2)cc1	-2.32
CC(C)[C@H]1C(=O)N[C@H](c2cccc(Cl)c2)CC=CC[C@@H](C)Oc2ccccc2C(=O)N1C (mixture of isomers)	1.34
CN1CCN(C(=O)C[C@@H]2CC[C@@H]3[C@H](COC[C@H](O)CN3Cc3cccc(-c4ccncc4)c3)O2)CC1	-0.944
O=C(C[C@H]1CC[C@H]2[C@@H](COC[C@H](O)CN2Cc2ccc3c(c2)OCO3)O1)N1CCCCC1	0.118
CCC(=O)N1CCCCN2[C@H](C1)[C@H](c1ccc(/C=C/c3ccccc3)cc1)[C@@H]2CO	-10.3*
SMILES	IDE exosite inh
O=C(Nc1cc(F)ccc1F)N1CC(=O)N2[C@@H](CO)[C@H](c3ccc(/C=C/c4ccccc4)cc3)[C@@H]2C1	-1.11
COc1ccc(C#Cc2ccc([C@@H]3[C@H]4CN(C(=O)C5CCOCC5)CC(=O)N4[C@H]3CO)cc2)cc1	3.42
O=C(Nc1cccc(F)c1)N1CCCCN2[C@H](CO)[C@H](c3ccc(-c4ccccc4F)cc3)[C@H]2C1	1.7
O=C1CN(S(=O)(=O)Cc2ccccc2)C[C@H]2[C@@H](c3ccc(C#Cc4ccccc4)cc3)[C@H](CO)N12	-2.48
N#C[C@@H]1[C@H](c2ccc(C#Cc3ccccc3F)cc2)[C@H](CO)N1C(=O)C1CCOCC1	-6.41*
COc1cccc(CN2CCCCN3[C@@H](CO)[C@@H](c4ccc(-c5ccccc5OC)cc4)[C@@H]3C2)c1	-1.52
CCCNC(=O)N1[C@H](C#N)[C@@H](c2ccc(-c3cccc(OC)c3)cc2)[C@H]1CO	-1.3
CN1C(=O)c2cc(NC(=O)Nc3ccccc3F)ccc2OC[C@@H]2O[C@@H](CC(=O)NCCc3ccncc3)CC[C@@H]21	-0.206
C[C@@H]1CN([C@H](C)CO)C(=O)c2cc(C3=CCCC3)cnc2O[C@@H]1CN(C)C(=O)Nc1ccc(C(F)(F)F)cc1	-0.0439
COc1ccccc1-c1ccc([C@H]2[C@@H](C#N)N(C(=O)C3CCOCC3)[C@H]2CO)cc1	-6.87*
COCC(=O)N1[C@H](CO)[C@H](c2ccc(-c3ccccc3OC)cc2)C12CN(C(C)=O)C2	-2.97
N#Cc1cccc(-c2ccc([C@@H]3[C@H](CO)N4CCCCN(C(=O)Nc5ccccc5)C[C@@H]34)cc2)c1	1.74
CCS(=O)(=O)N1CC(=O)N2[C@H](C1)[C@H](c1ccc(C#Cc3cccc(F)c3)cc1)[C@@H]2CO	-5.42*
